Test results published in PubChem BioAssay AID504546 (Broad Institute, 2011).
Results filed as inconclusive are left out. Active and inactive are the calls of the source.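 How the source made its calls: active means every repeat run fits a falling-signal curve with half-maximal potency within ten times top tested dose; inconclusive means runs disagree, or flat moderate drop, or poor fit; inactive means every run inactive, including signal moving upward.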

Assay: ADP-Glo luciferase signal interference – biochemical, luminescence, cherry-picked samples, set 2, artefact control for CDK5 inhibitor project, dose response (AID 504546)

Nc1ccc(-c2cnc(N)c(C(=O)c3cccnc3)n2)cn1
outcome: inactive

Cc1cccc(/N=C/c2c(O)ccc3oc4c(c23)CCCC4)n1
outcome: inactive

Cc1nn(-c2nc3ccccc3[nH]2)c(=O)c2ccccc12
outcome: inactive

Cc1cc(-c2nsc(=O)o2)c(S(C)(=O)=O)s1
outcome: inactive

Nc1nc(Nc2cccc(Cl)c2)nc(NCCO)c1[N+](=O)[O-]
outcome: inactive

CCCc1cc(-c2[nH]ncc2-c2ccc(C(=O)OCC)o2)c(O)cc1O
outcome: inactive

Cc1ccc(-n2nc(C)c3c2C(Br)C(C)(C)CC3=O)nc1 (stereo unspecified)
outcome: inactive

CCNc1nc(N)nc(-c2cc(Cl)ccc2O)n1
outcome: inactive

Clc1cncc(Cl)c1N/N=C/c1ccncc1
outcome: inactive

O=C(O)c1ccc(/C=N\Nc2ccccn2)cc1
outcome: inactive

CCNc1nc(Nc2ccc(C)c(Cl)c2)c2cnn(C)c2n1
outcome: inactive

COc1ccc(C(=O)N2CCN(c3ccccn3)CC2)cc1
outcome: inactive

COc1ccc(C(=O)c2sc(NC(C)C)nc2N)cc1OC
outcome: inactive

CC(C)[C@H](CO)Nc1nc(Nc2ccc(Cl)c(C(=O)O)c2)c2ncn(C(C)C)c2n1
outcome: inactive

COc1ccc(Nc2nc(N)c([N+](=O)[O-])c(N3CCCC3)n2)cc1
outcome: inactive

CCc1c(Nc2ccccc2Cl)nc(N)[nH]c1=O
outcome: inactive
